This is an account of results in the antibiotic and cytotoxicity screens of Wong et al. (2023).

Among all 39,000 compounds or so, about 500 (1.3%) were called active. For the sample, actives were picked, then their nearest neighbours and some compounds at random.

The test system of the experiment is S. aureus RN4220. Briefly: growth inhibition call (relative growth <= 0.2). Conditions: 50 µM.
For `Nc1ncnc2c1ncn2[C@@H]1O[C@H](CO)[C@@H](O)[C@@H]1O`, the growth inhibition call is “inactive”. For `C[C@@H]1CCCCO[C@@H](CN(C)C(=O)CCC(F)(F)F)[C@@H](C)CN([C@H](C)CO)C(=O)c2cc(NC(=O)NC3CCCCC3)ccc2O1` the value was “inactive”; for `Cc1cc(O[C@@H](CCC(F)(F)F)c2ccc(C(=O)NCCC(=O)O)cc2)cc(C)c1-c1ccc(C(C)(C)C)cc1`, “active”. For `CC(C)(C)C(=O)C[n+]1ccc(C(N)=O)cc1` the value was “inactive”. For `C[C@H](O)C#Cc1cnc2c(c1)C(=O)N([C@H](C)CO)C[C@H](C)[C@@H](CN(C)C(=O)Nc1ccc(C(F)(F)F)cc1)O2` the value was “inactive”. Take `C[C@@H]1CCCCO[C@@H](CN(C)Cc2ccc(C(=O)Nc3ccccc3N)cc2)[C@@H](C)CN([C@H](C)CO)C(=O)c2cc(NC(=O)c3ccccc3)ccc2O1`: the growth inhibition call is “inactive”. Regarding `COC(=O)c1c(CC[C@@H](CO)NC(=O)N[C@@H](Cc2ccccc2)Cn2cc(C3(O)CCCCC3)nn2)oc(C(C)=O)c1C(=O)OC`, the growth inhibition call was “inactive”. For `CC(NCCCc1cccc(C(F)(F)F)c1)c1cccc2ccccc12.Cl` (configuration not stated) the value was “active”. For `O=C(/C=C/c1ccc(CNc2ccc([C@H]3O[C@@H](CSc4ccncc4)C[C@H](c4ccccc4)O3)cc2)cc1)NO` the value was “inactive”; for `C[C@H]1CN([C@@H](C)CO)C(=O)c2cc(NS(=O)(=O)c3cn(C)cn3)ccc2O[C@@H]1CN(C)S(=O)(=O)c1cn(C)cn1`, “inactive”; for `O=C(O)c1cn(C2CC2)c2cc(N3CCC(O)(COc4ccc(N5C[C@H](CO)OC5=O)cc4F)CC3)c(F)cc2c1=O`, “inactive”.

For `C[C@H](CO)N1C[C@H](C)[C@@H](CN(C)Cc2ccccc2C(F)(F)F)OCc2ccccc2-c2ccccc2C1=O`, the growth inhibition call was “active”. For `CO[C@H](CN(C)S(=O)(=O)c1cn(C)cn1)[C@H](C)CN(C(=O)Nc1ccc(C(F)(F)F)cc1)[C@@H](C)CO` the value was “active”; for `CO[C@H](CN(C)C(=O)C1CCOCC1)[C@H](C)CN(C(=O)Nc1ccc(C(F)(F)F)cc1)[C@@H](C)CO`, “active”; for `COc1cc(Cc2cc3c(c(CCc4ccccc4)n2)[Si](C(C)C)(C(C)C)OC3)cc(OC)c1OC`, “inactive”. For `C[C@H]1CCCCO[C@H](CN(C)C)[C@@H](C)CN([C@@H](C)CO)C(=O)c2cc(NC(=O)CCCN(C)C)ccc2O1` the value was “inactive”. As to `C[C@H](CO)N1C[C@H](C)[C@H](CN(C)C(=O)CN(C)C)Oc2cc(C#Cc3ccccc3)ccc2S1(=O)=O`, the growth inhibition call is “active”. In the case of `C=C1C[C@@]23CC[C@@H]4[C@@](C)(CCC[C@@]4(C)C(=O)OC)[C@H]2CC[C@@H]1C3`, the growth inhibition call was “inactive”. For `CCC1OC(=O)C(C)C(OC2CC(C)(OC)C(O)C(C)O2)C(C)C(OC2OC(C)CC(N(C)C)C2O)C(C)(O)CC(C)C(=O)C(C)C(O)C1(C)O` (configuration not stated) the value was “active”; for `CNC1C(O)C(OC2C(N)CC(N)C(OC3OC(CN)=CCC3N)C2O)OCC1(C)O.O=S(=O)(O)O` (configuration not stated), “active”; for `CS(=O)(=O)N1C[C@H](NC(=O)C2CC2)[C@H]2OCCC[C@H]21`, “inactive”. For `CC(O)C1C(=O)N2C(C(=O)O)=C(SC3CNC(C(=O)N(C)C)C3)C(C)C12` (configuration not stated) the value was “active”; for `NCC1OC(OC2C(N)CC(N)C(OC3OC(CO)C(O)C(N)C3O)C2O)C(O)C(O)C1O.O=S(=O)(O)O` (configuration not stated), “inactive”.

As for `CCCCN(CCCC)CCCOC(=O)c1ccc(N)cc1.O=S(=O)(O)O`, the growth inhibition call is “inactive”. For `C[C@@H]1CN([C@@H](C)CO)C(=O)c2cccc(NC(=O)c3ccc(-c4nccs4)cc3)c2O[C@@H]1CN(C)Cc1ccc(Cl)c(Cl)c1` the value was “inactive”. For `O=c1c2ccccc2oc2ccccc12` the value was “inactive”.

For `C[C@@H]1CN([C@H](C)CO)C(=O)c2cc(NS(=O)(=O)c3ccc(F)cc3)ccc2O[C@H]1CN(C)S(=O)(=O)c1cccs1`, the growth inhibition call is “inactive”. With `CC[C@@]1(O)C[C@H](O[C@H]2C[C@H](N(C)C)[C@H](O[C@H]3C[C@H](O)[C@H](O[C@H]4CCC(=O)[C@H](C)O4)[C@H](C)O3)[C@H](C)O2)c2c(cc3c(c2O)C(=O)c2c(O)cccc2C3=O)[C@H]1C(=O)OC`, the growth inhibition call was “inactive”. For `Cc1ccc(S(=O)(=O)N(C)C[C@@H]2Oc3ccc(NC(=O)NC(C)C)cc3CC(=O)N([C@H](C)CO)C[C@@H]2C)cc1` the value was “inactive”; for `O=C(C[C@H]1CC[C@H]2[C@@H](COC[C@@H](O)CN2C(=O)Nc2cccc(F)c2)O1)NCCCN1CCOCC1`, “inactive”. For `CCN1CCN(C(=O)NC(C(=O)NC2C(=O)N3C(C(=O)O)=C(CSc4nnnn4C)CSC23)c2ccc(O)cc2)C(=O)C1=O` (configuration not stated) the value was “active”.

In the case of `CC1=C(C(=O)O)N2C(=O)C(NC(=O)C(N)c3ccccc3)C2SC1` (configuration not stated), the growth inhibition call is “inactive”. For `C[C@H](CO)N1C[C@H](C)[C@H](CN(C)C(=O)Nc2ccc(C(F)(F)F)cc2)Oc2c(NC(=O)Nc3ccccc3)cccc2C1=O` the value was “inactive”. As for `COc1ccc(S(=O)(=O)N(C)C[C@@H]2Oc3ccc(NS(=O)(=O)c4cccs4)cc3CC(=O)N([C@@H](C)CO)C[C@H]2C)cc1`, the growth inhibition call was “inactive”. On to `O=C(C[C@@H]1CC[C@H]2[C@@H](COC[C@H](O)CN2C(=O)Nc2ccc(Cl)cc2)O1)NCCc1ccncc1`, for which the growth inhibition call is “inactive”. With `Cc1ccc(C(=O)N(CCCN)[C@@H](c2nc3cc(Cl)ccc3c(=O)n2Cc2ccccc2)C(C)C)cc1`, the growth inhibition call was “active”. As to `C=CC1=C(C(=O)O)N2C(=O)C(NC(=O)C(=NOCC(=O)O)c3csc(N)n3)C2SC1` (configuration not stated), the growth inhibition call is “inactive”.

With `CO[C@H](CN(C)S(=O)(=O)c1cn(C)cn1)[C@H](C)CN(C(=O)Nc1ccc(C(F)(F)F)cc1)[C@H](C)CO`, the growth inhibition call is “active”.

Consider `COc1ccc(NC(=O)Nc2ccc3c(c2)C(=O)N([C@@H](C)CO)C[C@@H](C)[C@H](CN(C)Cc2ccncc2)OCCCC[C@@H](C)O3)cc1`, for which the growth inhibition call was “inactive”. For `CCCCc1oc2ccccc2c1C(=O)c1cc(I)c(OCCN(CC)CC)c(I)c1` the value was “inactive”; for `COCC#Cc1ccc2c(c1)O[C@@H](CN(C)C(=O)c1ccccc1)[C@@H](C)CN([C@@H](C)CO)S2(=O)=O`, “inactive”. For `C[C@H]1CCCCO[C@H](CN(C)S(=O)(=O)c2ccc(F)cc2)[C@@H](C)CN([C@@H](C)CO)C(=O)c2cc(NS(C)(=O)=O)ccc2O1` the value was “inactive”; for `CCOc1ccc(CO[C@@H]2O[C@H](CO)[C@@H](O)[C@H](O)[C@H]2NC(C)=O)cc1OC`, “inactive”; for `O=[N+]([O-])c1cncn1CCN1CCOCC1`, “inactive”. Take `CN(C)CC(=O)N[C@H]1CC[C@@H](CC(=O)O)O[C@H]1CO`: the growth inhibition call is “inactive”. For `COC1CC(OC2C(C)=CCC3CC(CC4(CCC(C)C(C5CCCCC5)O4)O3)OC(=O)C3C=C(C)C(=NO)C4OCC(=CC=CC2C)C34O)OC(C)C1O` (configuration not stated) the value was “inactive”.

With `Cc1noc(C)c1NC(=O)Nc1cccc2c1O[C@H](CN(C)Cc1ccc(C(=O)Nc3ccccc3N)cc1)[C@@H](C)CN([C@H](C)CO)C2=O`, the growth inhibition call is “inactive”. For `C[C@H]1CN([C@@H](C)CO)C(=O)c2cccc(NC(=O)NC3CCCCC3)c2O[C@H]1CN(C)C(=O)Nc1ccc(C(F)(F)F)cc1` the value was “inactive”; for `C[C@@H]1CN([C@H](C)CO)S(=O)(=O)c2ccc(-c3ccncc3)cc2O[C@H]1CN(C)C(=O)c1ccc2c(c1)OCO2`, “inactive”; for `COc1ccc(S(=O)(=O)N(C)C[C@@H]2Oc3ccc(NC(=O)c4ccncc4)cc3C(=O)N([C@H](C)CO)C[C@H]2C)cc1`, “inactive”.

As for `C[C@H]1CC[C@@H]2N(C1)C[C@@H]1[C@H]([C@@H](O)[C@H](O)[C@]3(O)[C@H]1C[C@@]14O[C@]5(O)[C@@H](C[C@@H](O)[C@@H]31)[C@]4(C)CC[C@@H]5O)[C@]2(C)O`, the growth inhibition call is “inactive”.

For the compound `C[C@H]1[C@H](NC(=O)/C(=N\OC(C)(C)C(=O)O)c2csc(N)n2)C(=O)N1S(=O)(=O)O`, the growth inhibition call is “inactive”. For `C[C@H](CO)N1C[C@H](C)[C@H](CN(C)S(=O)(=O)c2cccc(F)c2)Oc2ncc(C#CCN(C)C)cc2C1=O` the value was “inactive”; for `C[C@@H]1CCCCO[C@H](CN(C)C(=O)Nc2ccc(C(F)(F)F)cc2)[C@@H](C)CN([C@H](C)CO)C(=O)c2cc(NC(=O)Cc3ccccc3)ccc2O1`, “inactive”. Turning to `CC[C@H]1OC(=O)C[C@@H](O)[C@H](C)[C@@H](O[C@@H]2O[C@H](C)[C@@H](O)[C@H](N(C)C)[C@H]2O)[C@@H](CCN2C[C@H](C)C[C@H](C)C2)C[C@@H](C)C(=O)/C=C/C(C)=C/[C@@H]1CO[C@@H]1O[C@H](C)[C@@H](O)[C@@H](OC)[C@H]1OC`, the growth inhibition call is “active”. `COc1cccc2c1C(=O)c1c(O)c3c(c(O)c1C2=O)C[C@@](O)(C(=O)CO)C[C@@H]3O[C@H]1C[C@H](N)[C@H](O)[C@H](C)O1`: the growth inhibition call was “active”. Turning to `O=C([O-])CCC(=O)OCC(NC(=O)C(Cl)Cl)C(O)c1ccc([N+](=O)[O-])cc1.[Na+]` (configuration not stated), the growth inhibition call was “inactive”.

`COCCNC(=O)C[C@@H]1C[C@H]2c3cc(NS(C)(=O)=O)ccc3O[C@H]2[C@@H](CO)O1`: the growth inhibition call is “inactive”.

Turning to `Cc1noc(C)c1S(=O)(=O)N(C)C[C@@H]1OCCCC[C@H](C)Oc2ccc(NC(=O)Nc3cccc4ccccc34)cc2C(=O)N([C@H](C)CO)C[C@H]1C`, the growth inhibition call was “inactive”. For `C[C@@H]1CN([C@@H](C)CO)C(=O)c2cc(NC(=O)C3CCCCC3)ccc2O[C@@H](C)CCCCO[C@H]1CN(C)C(=O)c1ccccc1` the value was “inactive”; for `COc1cc(O)cc(OC)c1OC`, “inactive”. As for `Cc1ccc(S(=O)(=O)Nc2ccc3c(c2)C(=O)N([C@H](C)CO)C[C@H](C)[C@H](CN(C)C(=O)Nc2c(C)noc2C)OCCCC[C@H](C)O3)cc1`, the growth inhibition call is “inactive”. Take `O=C1O[C@H](CO)[C@@H](O)[C@H](O)[C@H]1O`: the growth inhibition call is “inactive”.

With `C[C@@H]1CN([C@H](C)CO)S(=O)(=O)c2ccc(C#CCN(C)C)cc2O[C@H]1CN(C)Cc1ccc2c(c1)OCO2`, the growth inhibition call was “inactive”. For `C[C@@H]1CN([C@@H](C)CO)C(=O)c2cc(NC(=O)c3ccccc3)ccc2O[C@@H](C)CCCCO[C@H]1CN(C)Cc1ccc2c(c1)OCO2` the value was “inactive”; for `Nc1cccc(-n2cc(CCC(=O)NO)nn2)c1`, “inactive”. For `O=C(C[C@@H]1CC[C@H]2[C@@H](COC[C@@H](O)CN2C(=O)Nc2ccc(Cl)c(Cl)c2)O1)NCc1ccc(Cl)c(Cl)c1` the value was “inactive”; for `C[C@H](CO)N1C[C@H](C)[C@@H](CN(C)S(=O)(=O)c2cccs2)OCCCC[C@H](C)Oc2ccc(NC(=O)Nc3cccc4ccccc34)cc2C1=O`, “inactive”. Regarding `COc1ccc(NC(=O)N(C)C[C@@H]2Oc3ccc(NC(=O)C4CC4)cc3CC(=O)N([C@@H](C)CO)C[C@@H]2C)cc1`, the growth inhibition call was “inactive”. In the case of `C[C@H](CO)N1C[C@H](C)[C@@H](CN(C)Cc2ccncc2)Oc2c(NS(=O)(=O)c3cn(C)cn3)cccc2C1=O`, the growth inhibition call is “inactive”. For `O=C(N[C@H](c1ccc(Cl)cc1)c1cnccn1)C1CCN(Cc2ccc(Oc3ccccc3)cc2)CC1` the value was “active”; for `O=C(CCCCCNC(=O)OCc1ccc(CO[C@H]2C[C@@H](C3CCCCC3)C=C(C(=O)N3CCN(Cc4ccc5c(c4)OCO5)CC3)O2)cc1)NO`, “inactive”; for `CN(C)[C@@H]1C(=O)C(C(=O)NCN2CCCC2)=C(O)[C@@]2(O)C(O)=C3C(=O)c4c(O)cccc4[C@@](C)(O)[C@H]3C[C@@H]12`, “active”. For the compound `CCC(=O)N[C@H]1C=C[C@@H](CC(=O)OC)O[C@H]1CO`, the growth inhibition call was “inactive”.

Regarding `OCCOCc1nnn2c1CN(c1ncccn1)CCC2`, the growth inhibition call is “inactive”. For `CC(C)NC(=O)Nc1ccc2c(c1)C(=O)N([C@@H](C)CO)C[C@H](C)[C@@H](CN(C)Cc1ccccc1)OCCCC[C@H](C)O2` the value was “inactive”; for `C[C@@H]1CN([C@@H](C)CO)C(=O)c2cccc(NC(=O)C3CCCCC3)c2O[C@H]1CN(C)C(=O)Nc1ccc(C(F)(F)F)cc1`, “inactive”. For `C[C@@H]1CCCCO[C@@H](CN(C)S(=O)(=O)c2cccs2)[C@H](C)CN([C@H](C)CO)C(=O)c2cc(NC(=O)Nc3ccc(F)cc3)ccc2O1` the value was “inactive”; for `Cc1noc(C)c1NC(=O)Nc1ccc2c(c1)C(=O)N([C@@H](C)CO)C[C@H](C)[C@H](CN(C)C(=O)Nc1ccc(C(F)(F)F)cc1)O2`, “active”. Consider `C[C@@H]1CCCCO[C@H](CN(C)C(=O)CCCN(C)C)[C@@H](C)CN([C@H](C)CO)C(=O)c2cc(N(C)C)ccc2O1`, for which the growth inhibition call was “inactive”. For `C[C@@H]1CN([C@H](C)CO)C(=O)Cc2cc(NC(=O)CCN3CCOCC3)ccc2O[C@@H]1CN(C)S(=O)(=O)c1ccc(F)cc1` the value was “inactive”. As for `CC(=O)C1CCC2C3CC=C4CC(OC(=O)CCC(=O)O)CCC4(C)C3CCC12C` (configuration not stated), the growth inhibition call is “inactive”.
